Laboratory results as given in PubChem BioAssay (NCATS).
Results filed as inconclusive are left out. Active and inactive are the calls of the source. Unless noted, calls come from the whole dose curve; as a rule, active = well fitted curve in either direction with a large enough effect (not every such curve was filed as active); inconclusive = small, poorly fitted or top-dose-only effect, or another doubt; inactive = flat fitted curve, though single readings scatter.

Columns and labels:
[1] = target: Lysosomal acid glucosylceramidase (Homo sapiens) (UniProt P04062); assay: Glucocerebrosidase-p2 (AID 348; in the data active = potency below about 10 µM; note: potency is the fitted concentration of half-maximal effect); conditions: purified GBA, blue fluorogenic substrate, 40 min
Lysosomal acid glucosylceramidase (Homo sapiens), sequence (P04062 whole entry, looked up): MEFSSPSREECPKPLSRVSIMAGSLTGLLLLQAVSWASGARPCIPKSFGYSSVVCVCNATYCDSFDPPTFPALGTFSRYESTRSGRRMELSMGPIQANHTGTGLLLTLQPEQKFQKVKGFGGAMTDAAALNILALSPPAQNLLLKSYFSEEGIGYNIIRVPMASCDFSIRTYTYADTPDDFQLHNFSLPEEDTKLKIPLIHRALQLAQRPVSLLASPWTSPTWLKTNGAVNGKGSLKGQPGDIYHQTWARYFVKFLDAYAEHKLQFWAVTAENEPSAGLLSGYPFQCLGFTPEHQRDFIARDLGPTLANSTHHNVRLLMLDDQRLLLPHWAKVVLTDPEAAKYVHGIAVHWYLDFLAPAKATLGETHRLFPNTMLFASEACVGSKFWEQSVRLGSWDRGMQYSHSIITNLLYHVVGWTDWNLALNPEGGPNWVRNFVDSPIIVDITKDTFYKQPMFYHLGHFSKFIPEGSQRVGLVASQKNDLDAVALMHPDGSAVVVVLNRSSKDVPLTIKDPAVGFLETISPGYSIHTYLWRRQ
Outline: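 Compounds titrated from 0.6 nM upwards against 0.2 nM enzyme in pH 5.9 citric acid/KH2PO4, taurocholate, tween-20; blue fluorogenic substrate 80 uM, 40 min room temperature, stopped and read Ex 365/Em 440 for AC50.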

[2] = AP1 Signaling Pathway (AID 357); conditions: ME-180 AP-1-bla reporter, EGF-induced, beta-lactamase ratio, 5 h; at 7.69 µM (top of the series) unless noted;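 note: ME-180 reporter cells stimulated with EGF at its EC50 level; % is set by controls: 0 for no effect and ±100 for the full control effect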
Outline: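 Modulation of EGF-driven AP-1 transcription was assessed with a beta-lactamase reporter in ME-180 cells. Compound and EC50 EGF were co-incubated 5 hours at 37 °C before 2.5-hour CCF4 loading at room temperature and dual-emission reading.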

[3] = NFAT Signaling Pathway (AID 444); conditions: Jurkat NFAT-bla M1, carbachol, beta-lactamase ratio, 5 h; at 7.69 µM (top of the series) unless noted;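 note: carbachol stimulus at about its EC50 of 1 µM final; % is set by controls: 0 for no effect and ±100 for the full control effect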
Outline: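 Read-out: CCF4 FRET ratio (460 nm/530 nm) after 1 h RT dye loading, used for %activity and AC50 from titration series. Cells: Jurkat NFAT-β-lactamase/M1 line, treated with compound plus 1 uM carbachol for 5 h, 37 °C.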

[4] = Stat Signaling Pathway (AID 446); conditions: ME-180 SIE beta-lactamase reporter, IL-6 stimulated, 5 h; at 7.69 µM (top of the series) unless noted;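 note: ME-180 cervical cancer cells given 40 pM IL-6 alongside compound; SIE-controlled beta-lactamase reporter measured as 460/530 nm FRET emission ratio; % is set by controls: 0 for no effect and ±100 for the full control effect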
Outline: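 ME-180 SIE-bla cells; overnight plating; cpd + IL-6 40 pM, 5 h, 37 C; LiveBLAzer 2.5 h RT; 460/530 nm emission ratio. Normalized to 300 pM IL-6 and 125 nM JAK inhibitor controls.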

[5] = target: Glucocorticoid receptor (Homo sapiens) (UniProt P04150); assay: GR-GFP Redistribution (AID 450;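 active = compounds whose dose series gives a full or clear partial fitted curve of increased nuclear translocation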; note: potency is the fitted concentration of half-maximal effect); conditions: U2OS GR-GFP nuclear translocation, laser cytometry, 2 h
Glucocorticoid receptor (Homo sapiens), sequence (P04150 whole entry, looked up, the tested form may be a part): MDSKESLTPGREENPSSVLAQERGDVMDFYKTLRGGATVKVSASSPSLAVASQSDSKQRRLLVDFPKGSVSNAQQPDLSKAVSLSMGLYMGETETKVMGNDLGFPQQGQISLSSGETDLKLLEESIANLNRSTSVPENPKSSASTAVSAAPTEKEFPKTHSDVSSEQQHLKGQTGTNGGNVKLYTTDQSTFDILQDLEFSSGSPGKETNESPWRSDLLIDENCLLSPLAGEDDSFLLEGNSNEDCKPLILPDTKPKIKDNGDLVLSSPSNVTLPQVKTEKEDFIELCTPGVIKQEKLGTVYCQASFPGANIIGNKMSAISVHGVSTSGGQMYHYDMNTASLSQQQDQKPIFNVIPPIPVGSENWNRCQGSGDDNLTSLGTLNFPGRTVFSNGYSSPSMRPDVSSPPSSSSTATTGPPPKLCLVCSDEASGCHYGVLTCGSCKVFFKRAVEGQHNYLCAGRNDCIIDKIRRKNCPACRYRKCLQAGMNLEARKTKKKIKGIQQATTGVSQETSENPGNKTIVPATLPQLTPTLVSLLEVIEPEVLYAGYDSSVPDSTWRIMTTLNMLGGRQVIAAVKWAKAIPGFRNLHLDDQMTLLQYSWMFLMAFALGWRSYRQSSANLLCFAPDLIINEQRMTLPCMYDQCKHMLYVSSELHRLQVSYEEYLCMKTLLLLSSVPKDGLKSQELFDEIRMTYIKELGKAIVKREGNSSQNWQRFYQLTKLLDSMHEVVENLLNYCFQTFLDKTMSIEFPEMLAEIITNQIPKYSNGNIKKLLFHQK

[6] = target: Glucocorticoid receptor (Homo sapiens) (UniProt P04150); assay: GR-EFC Redistribution (AID 451; calls by dose curve; note: potency is the fitted concentration of half-maximal effect); conditions: CHO-K1 GR-EFC translocation, beta-gal luminescence, 2 h
Outline: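 Translocation of GR-ED fusion to nuclear EA restores b-gal, read by luminescence after 1 h room-temperature detection. Engineered CHO-K1 biosensor cells, 1,000/well, exposed 2 h at 37 C to titrations up to 46 uM final.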

[7] = target: Mitogen-activated protein kinase 10 (Mus musculus) (UniProt Q61831); assay: JNK3 AlphaScreen Assay (AID 530); conditions: JNK3 lysate, c-Jun phosphorylation; series mostly up to 11.4 µM;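 note: kinase came from lysate of stimulated human HepG2 cells; signal reports phosphorylation of biotinylated GST-cJun 1-79 at Ser73 with 10 µM ATP; % is set by controls: 0 for no effect and ±100 for the full control effect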
Outline: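 Compound titrations were preincubated 15 minutes at room temperature with substrate, antibody and pre-activated JNK3-containing HepG2 lysate. Reactions were started with 10 uM ATP and stopped with EDTA-containing bead buffer for AlphaScreen detection.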

[8] = target: 3',5'-cyclic-AMP phosphodiesterase 4B (Homo sapiens) (UniProt Q07343); assay: qHTS Assay for Inhibitors of PDE-IV (AID 607; active = well fitted activation curve with a large enough effect in the main read-out, with a control signal flat, not every such curve was filed as active; note: % of control where 0% means no effect); conditions: HEK293 ACTOne CNG channel cells, membrane potential fluorescence; series mostly up to 22.9 µM
3',5'-cyclic-AMP phosphodiesterase 4B (Homo sapiens), sequence (Q07343 whole entry, looked up): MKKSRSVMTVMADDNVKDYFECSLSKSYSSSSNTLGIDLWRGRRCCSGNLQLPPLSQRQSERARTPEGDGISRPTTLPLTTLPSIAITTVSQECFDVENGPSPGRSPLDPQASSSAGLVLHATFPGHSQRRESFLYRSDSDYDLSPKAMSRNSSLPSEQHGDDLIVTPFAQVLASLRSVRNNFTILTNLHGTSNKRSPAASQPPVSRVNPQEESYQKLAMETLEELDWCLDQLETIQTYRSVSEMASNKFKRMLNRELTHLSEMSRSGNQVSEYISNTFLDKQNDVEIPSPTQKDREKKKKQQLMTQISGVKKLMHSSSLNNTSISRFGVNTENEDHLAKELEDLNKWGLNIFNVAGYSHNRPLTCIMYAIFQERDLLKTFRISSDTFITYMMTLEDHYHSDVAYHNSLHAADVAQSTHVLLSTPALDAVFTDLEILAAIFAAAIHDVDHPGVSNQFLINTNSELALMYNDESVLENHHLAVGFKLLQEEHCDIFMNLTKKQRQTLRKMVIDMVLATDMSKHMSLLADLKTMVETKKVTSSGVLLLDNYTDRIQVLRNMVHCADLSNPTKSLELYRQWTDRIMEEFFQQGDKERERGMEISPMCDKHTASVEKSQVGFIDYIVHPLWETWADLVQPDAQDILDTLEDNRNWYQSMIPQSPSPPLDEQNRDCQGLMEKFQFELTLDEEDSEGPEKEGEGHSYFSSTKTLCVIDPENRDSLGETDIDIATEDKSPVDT
Outline: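 ACTOne HEK293 cells carry a modified cAMP-gated CNG channel and express endogenous PDE4; plated 1000 cells/well, compounds up to 22.9 uM final. Membrane-potential dye fluorescence (ex 535/em 590) was read; parental cells received 10 uM forskolin + 100 uM RO 20-1724.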

[9] = qHTS Assay for Identification of Small Molecule Agonists for Hypoxia Response Element Signaling Pathway (AID 914; active = well fitted activation curve with a large enough effect in the signal ratio, with a control signal flat, not every such curve was filed as active; the % refers to the signal ratio; note: % of control where 0% means no effect); conditions: ME-180 (cervical carcinoma) HRE-bla reporter, beta-lactamase ratio, CoCl2, 17 h; activation: active compounds read high
Outline: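 Compounds in a titration series were added to ME-180 reporter cells alongside an EC50 level of CoCl2. After 17 hours, beta-lactamase activity was read as the 460nm/530nm emission ratio of CCF4, giving AC50 values.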

[10] = target: Cytochrome P450 3A4 (Homo sapiens) (UniProt P08684); assay: qHTS Assay for Activators of Cytochrome P450 3A4 (AID 885; active = well fitted activation curve with a large enough effect; note: nearly all actives have a fitted effect of over 65% in size); conditions: recombinant CYP3A4, Luciferin-PPXE luminescence, 60 min; series mostly up to 11.4 µM
Cytochrome P450 3A4 (Homo sapiens), sequence (P08684 whole entry, looked up): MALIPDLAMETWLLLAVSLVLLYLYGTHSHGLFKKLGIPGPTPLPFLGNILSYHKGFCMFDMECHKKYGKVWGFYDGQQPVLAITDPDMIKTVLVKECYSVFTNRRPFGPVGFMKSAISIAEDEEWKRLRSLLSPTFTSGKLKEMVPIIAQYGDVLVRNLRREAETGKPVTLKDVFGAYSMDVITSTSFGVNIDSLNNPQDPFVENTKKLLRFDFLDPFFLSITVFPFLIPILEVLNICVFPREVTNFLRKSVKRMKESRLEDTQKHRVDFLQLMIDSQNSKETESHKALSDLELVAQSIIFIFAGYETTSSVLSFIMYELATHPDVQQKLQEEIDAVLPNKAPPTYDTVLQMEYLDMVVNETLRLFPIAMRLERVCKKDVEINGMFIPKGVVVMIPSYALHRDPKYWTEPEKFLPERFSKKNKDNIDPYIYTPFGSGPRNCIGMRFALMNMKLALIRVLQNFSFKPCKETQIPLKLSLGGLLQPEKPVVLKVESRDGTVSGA
Outline: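 20nM CYP3A4 + 25uM Luciferin-PPXE (=KM), 200mM KPO4; cpd 10 min RT; NADPH regen, 60 min RT; stop w/ detection buffer, 20 min; luminescence. Normalized to 57 uM ketoconazole.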

OC[C@H](CCc1c[nH]c2ccccc12)c1c[nH]c2ccccc12
inactive: Potency [1] > 11.4 µM | activity change, negative = inhibition [2] -11.6% | activity change, negative = inhibition [3] 29.4% | activity, negative = inhibition [4] -1.35% | Potency [5] > 46 µM | Potency [6] > 9.22 µM | Potency [7] | Potency [8] | activation [9] -29.3%

c1ccc(-c2cnc(-c3ccc(-c4ncc(-c5ccccc5)o4)cc3)o2)cc1
inactive: Potency [1] > 11.4 µM | activity change, negative = inhibition [2] -0.667% | activity change, negative = inhibition [3] 14.2% | activity, negative = inhibition [4] -0.742% | Potency [5] > 46 µM | Potency [6] > 9.22 µM | Potency [7] | Potency [8] | activation [9] 15%

O=C(O)c1cccc(N=Nc2c(S(=O)(=O)O)ccc3c2C(=O)c2ccccc2C3=O)c1O
inactive: Potency [1] > 11.4 µM | activity change, negative = inhibition [2] 9.86% | activity change, negative = inhibition [3] -3.54% | activity, negative = inhibition [4] -9.02% | Potency [5] > 46 µM | Potency [6] > 9.22 µM | Potency [8]

O=C(O)CCCc1ccc2ccccc2c1
inactive: Potency [1] > 11.4 µM | activity change, negative = inhibition [2] -3.28% | activity change, negative = inhibition [3] -9.96% | activity, negative = inhibition [4] 3.96% | Potency [5] > 46 µM | Potency [6] > 9.22 µM | Potency [7] | Potency [8] | activation [9] -6.23%

NC(=O)CS(=O)C[C@H](N)C(=O)O (stereo not given in full)
inactive: Potency [1] > 11.4 µM | activity change, negative = inhibition [2] 23.6% | activity change, negative = inhibition [3] 11% | activity, negative = inhibition [4] 5.38% | Potency [5] > 46 µM | Potency [6] > 9.22 µM | Potency [7] | Potency [8] | activation [9] 18.8%

O=c1cc(N=Nc2ccc(O)cc2)[nH]c(=O)[nH]1
inactive: Potency [1] > 11.4 µM | activity change, negative = inhibition [2] -6.46% | activity change, negative = inhibition [3] -4.22% | activity, negative = inhibition [4] 4.24% | Potency [5] > 46 µM | Potency [6] > 9.22 µM | Potency [7] | Potency [8] | activation [9] -26.3%

CC(C)Cn1cnc2c(SCc3ccccn3)nc(N)nc21
inactive: Potency [1] > 11.4 µM | activity change, negative = inhibition [2] -13.7% | activity change, negative = inhibition [3] 8.93% | activity, negative = inhibition [4] -1.91% | Potency [5] > 46 µM | Potency [6] > 9.22 µM | Potency [7] | Potency [8] | activation [9] 13.1%

Cc1ccc(N=Nc2c(O)c(S(=O)(=O)O)cc3cc(S(=O)(=O)O)ccc23)c(C)c1
inactive: Potency [1] > 11.4 µM | activity change, negative = inhibition [2] 19.9% | activity change, negative = inhibition [3] 10.1% | activity, negative = inhibition [4] -2.41% | Potency [5] > 46 µM | Potency [6] > 9.22 µM | Potency [8]

C[C@@H]1CCCC(CC(=O)O)(CC(=O)O)C1
inactive: Potency [1] > 11.4 µM | activity change, negative = inhibition [2] -2.04% | activity change, negative = inhibition [3] -0.409% | activity, negative = inhibition [4] 6.41% | Potency [5] > 46 µM | Potency [7] | Potency [8]

Nc1nc(C(=O)O)c(N=Nc2ccccc2)c(=O)[nH]1
inactive: Potency [1] > 11.4 µM | activity change, negative = inhibition [2] 4.49% | activity change, negative = inhibition [3] -22.9% | activity, negative = inhibition [4] 7.24% | Potency [5] > 46 µM | Potency [6] > 9.22 µM | Potency [8]

CN(C)c1ccc(C(c2ccc(N(C)C)cc2)c2ccc([N+](=O)[O-])cc2)cc1
inactive: Potency [1] > 11.4 µM | activity change, negative = inhibition [2] 5.91% | activity change, negative = inhibition [3] -16.6% | activity, negative = inhibition [4] 14.9% | Potency [5] > 46 µM | Potency [6] > 9.22 µM | Potency [8] | Potency [10]

NS(=O)(=O)c1ccc(NC(=O)Nc2ccccc2F)cc1
inactive: Potency [1] > 11.4 µM | activity change, negative = inhibition [2] -3.3% | activity change, negative = inhibition [3] 20.2% | activity, negative = inhibition [4] 2.14% | Potency [5] > 46 µM | Potency [6] > 9.22 µM | Potency [7] | Potency [8] | activation [9] 3.83%

O=C(CON1C(=O)c2ccccc2C1=O)c1ccccc1
inactive: Potency [1] > 11.4 µM | activity change, negative = inhibition [2] -3.99% | activity change, negative = inhibition [3] 4.1% | activity, negative = inhibition [4] 1.01% | Potency [5] > 46 µM | Potency [6] > 9.22 µM | Potency [7] | Potency [8] | activation [9] -13.1%

O=S(=O)(O)c1ccc(NN(c2c(O)ccc3ccccc23)S(=O)(=O)O)cc1
inactive: Potency [1] > 11.4 µM | activity change, negative = inhibition [2] 8.88% | activity change, negative = inhibition [3] -1.45% | activity, negative = inhibition [4] -0.169% | Potency [5] > 46 µM | Potency [6] > 9.22 µM | Potency [8]

Cc1ccc(N=Nc2c(O)ccc3cc(S(=O)(=O)O)ccc23)cc1
inactive: Potency [1] > 11.4 µM | activity change, negative = inhibition [2] -18.1% | activity change, negative = inhibition [3] -0.401% | activity, negative = inhibition [4] -4.61% | Potency [5] > 46 µM | Potency [6] > 9.22 µM | Potency [8]

N#CCCn1c(=O)c(-c2cc(F)cc(F)c2)nc2cnc(Oc3cccc(Cl)c3)nc21
inactive: Potency [1] > 11.4 µM | activity change, negative = inhibition [2] -12.5% | activity change, negative = inhibition [3] -4.95% | activity, negative = inhibition [4] 12.5% | Potency [5] > 9.22 µM | Potency [6] > 46 µM | Potency [8] | Potency [10]
